Only some compounds are listed: those with a hit (about 6.7% of all), similar ones and a draw of the others.
T cruzi growth = inhibitors of T. cruzi proliferation | T. cruzi beta-gal in NIH3T3, GalScreen luminescence, 90 h | inhibition, % at 8.34 µM | 5.9% of 77,000 active | AID 624255;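 active means mean inhibition above about 93%, with at least 55% of replicates each passing it, limit read from the data, passing the limit was not always enough; inconclusive means only one of those two conditions holds; inactive means neither condition holds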
Pf Dd2 growth = blocks growth of Plasmodium falciparum Dd2 parasites | AID 1159554 | activity change, % at 10 µM | 2.3% of 94,000 active | P. falciparum Dd2 growth, SYBR Green, 72 h; active compounds read low; in the data active means activity change below about -80%; inconclusive means no clear call, values can overlap the other calls
C diff growth = blocks growth of Clostridium difficile | Clostridium difficile clinical isolate growth, OD600, 24 h; active compounds read low | 0.25% of 86,000 active | growth activity, negative = inhibition, % at 16 µg/mL (by protocol);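 active means mean growth activity at or below -80% and every replicate also at or below -80%; inconclusive means mean at or below -80% but some replicate above -80%; inactive means mean growth activity above -80%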;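 further: 0% = DMSO wells and -100% = levofloxacin 16 µg/mL wells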
* marks the source's active call; other numbers are inactive results; ! = not active in a repeat.

O=C(c1ccc2c(c1)OCO2)N1CCCCN2[C@H](CO)[C@H](c3ccc(-c4ccccc4)cc3)[C@H]2C1 was read as T cruzi growth 60.9, Pf Dd2 growth -5.4 and C diff growth -2.1.
Screening CC(=O)N(C)C[C@@H]1Oc2ncc(C#Cc3ccccc3)cc2C(=O)N([C@H](C)CO)C[C@H]1C returned T cruzi growth 65.6, Pf Dd2 growth -16.5 and C diff growth -6.6.
O=S(=O)(c1ccccc1)N1C[C@@H]2N[C@H](C1)C2c1ccc(-c2ccc(F)cc2)cc1 (stereo not given in full) was read as Pf Dd2 growth -84.5*! and C diff growth 9.0.
For Cc1ccc(S(=O)(=O)N(C)C[C@H]2OCCCC[C@@H](C)Oc3ccc(NC(=O)CCCCCC(=O)Nc4ccccc4N)cc3C(=O)N([C@H](C)CO)C[C@@H]2C)cc1 the results were Pf Dd2 growth -86.9* and C diff growth -2.2.
Screening CCN1[C@H](C(=O)NCC(F)(F)F)[C@@H](CO)[C@@H]2Cn3c(ccc(-c4ccccc4)c3=O)[C@@H]21 returned T cruzi growth 57.3, Pf Dd2 growth 10.0 and C diff growth -1.7.
For O=C(C[C@@H]1C=C[C@@H](NC(=O)CN2CCOCC2)[C@H](CO)O1)NCCc1ccncc1 the results were Pf Dd2 growth 12.9 and C diff growth -1.2.
Cc1ccc(S(=O)(=O)Nc2ccc3c(c2)C(=O)N([C@@H](C)CO)C[C@H](C)[C@@H](CN(C)C(=O)Nc2cccc4ccccc24)OCCCC[C@@H](C)O3)cc1 was read as T cruzi growth 94.9, Pf Dd2 growth -84.9* and C diff growth -7.4.
`C[C@@H]1CCCCO[C@H](CN(C)Cc2ccc(C(=O)O)cc2)[C@H](C)CN([C@H](C)CO)C(=O)c2cc(NC(=O)Nc3ccccc3)ccc2O1` gave T cruzi growth -6.0, Pf Dd2 growth 20.6 and C diff growth -1.1.
For CC(C)(C)[S@](=O)N1Cc2cc(C(=O)N3CCCCC3)nc(-c3cccc(-c4ccc(F)cc4)c3)c2[C@@H]1CCO the results were T cruzi growth 78.1 and Pf Dd2 growth -25.6.
`COc1ccccc1S(=O)(=O)N(C)C[C@@H]1Oc2cc(C#CCC3CCCC3)ccc2S(=O)(=O)N([C@@H](C)CO)C[C@@H]1C` gave Pf Dd2 growth -56.8 and C diff growth 6.5.
Screening O=S(=O)(c1ccccc1)N1C[C@@H]2N[C@H](C1)C2c1ccc(/C=C/c2ccccc2)cc1 (stereo not given in full) returned Pf Dd2 growth -36.6 and C diff growth -96.3*!.
Screening C[C@@H]1CCCCO[C@H](CN(C)C(=O)Nc2ccc(C(F)(F)F)cc2)[C@@H](C)CN([C@@H](C)CO)C(=O)c2cc(NC(=O)Nc3ccccc3)ccc2O1 returned Pf Dd2 growth -84.6* and C diff growth -5.6.
`CNC[C@@H]1Oc2ccc(NS(=O)(=O)c3ccccc3)cc2CC(=O)N([C@@H](C)CO)C[C@H]1C` gave T cruzi growth 8.2, Pf Dd2 growth 10.4 and C diff growth -2.7.
Screening CN(C)C(=O)c1ccc(-c2ccc([C@@H]3[C@H](CO)N4CCCCN(Cc5cccnc5)C[C@@H]34)cc2)cc1 returned T cruzi growth 83.3, Pf Dd2 growth -21.5 and C diff growth -0.9.
Screening O=C(C1CCC1)N1CC(=O)N2[C@H](CO)[C@@H](c3ccc(C#CCc4ccccc4)cc3)[C@@H]2C1 returned Pf Dd2 growth -85.5* and C diff growth -9.4.
Screening C[C@H]1CCCCO[C@H](CN(C)S(=O)(=O)c2ccc(Cl)cc2)[C@@H](C)CN([C@@H](C)CO)C(=O)c2cc(NC(=O)c3ccccc3)ccc2O1 returned T cruzi growth 96.6, Pf Dd2 growth -80.7* and C diff growth 7.9.
Cc1cccc(S(=O)(=O)N[C@@H]2CC[C@H](CCn3cc(-c4ccccn4)nn3)O[C@@H]2CO)c1 was read as T cruzi growth 24.6, Pf Dd2 growth -9.6 and C diff growth 2.1.
`C[C@@H]1CCCCO[C@@H](CN(C)Cc2ccc3c(c2)OCO3)[C@@H](C)CN([C@@H](C)CO)C(=O)c2cc(NS(=O)(=O)c3ccc(Cl)cc3)ccc2O1` gave T cruzi growth 93.4 and Pf Dd2 growth -23.2.
`CN1c2ccc(-c3cccc(C#N)c3)cc2[C@H]2[C@H](CCN2C(=O)C2CC2)[C@H]1CO` gave Pf Dd2 growth -44.2 and C diff growth 5.5.
`COc1ccc(NC(=O)N(C)C[C@@H]2Oc3c(NC(=O)Nc4c(C)noc4C)cccc3C(=O)N([C@H](C)CO)C[C@H]2C)cc1` gave T cruzi growth -14.9 and Pf Dd2 growth 12.6.
For COc1ccccc1CN1CC[C@@H]2[C@H](CO)Nc3ccc(C#Cc4ccccc4)cc3[C@@H]21 the results were T cruzi growth -15.8, Pf Dd2 growth -50.7 and C diff growth -98.5*.
CCC(=O)N1CCC2(CC1)CN(Cc1ccc3c(c1)OCO3)[C@@H](CO)c1c2c2ccc(OC)cc2n1C was read as Pf Dd2 growth -91.0* and C diff growth -1.9.
For COc1cccc(NC(=O)N(C)C[C@H]2Oc3cc(/C=C/c4ccccc4)ccc3S(=O)(=O)N([C@@H](C)CO)C[C@@H]2C)c1 the results were Pf Dd2 growth -39.4 and C diff growth -0.1.
`Cc1noc(C)c1NC(=O)Nc1cccc2c1O[C@H](CN(C)C(=O)Nc1ccc(F)cc1)[C@@H](C)CN([C@@H](C)CO)C2=O` gave T cruzi growth -53.3, Pf Dd2 growth 17.5 and C diff growth 3.4.
`COc1ccc2c3c(n(C)c2c1)[C@@H](CO)N(C(=O)CC1CC1)CC31CCN(C(=O)NC(C)C)CC1` gave Pf Dd2 growth -66.0 and C diff growth -3.9.
Screening CC(C)NC(=O)N(C)C[C@@H]1OCCCC[C@@H](C)Oc2ccc(NC(=O)Nc3ccc4c(c3)OCO4)cc2C(=O)N([C@@H](C)CO)C[C@H]1C returned T cruzi growth -7.9, Pf Dd2 growth -24.0 and C diff growth -0.4.
Cc1cccc(S(=O)(=O)N2C[C@@H]3[C@H](c4ccccc42)[C@H](CO)N3C(=O)C2CC2)c1 was read as T cruzi growth 10.3, Pf Dd2 growth 6.1 and C diff growth 5.1.
Screening C[C@@H]1CN([C@H](C)CO)S(=O)(=O)c2ccc(-c3ccccc3F)cc2O[C@@H]1CN(C)C returned T cruzi growth 48.6, Pf Dd2 growth -1.0 and C diff growth -0.8.
C[C@@H]1CN([C@H](C)CO)C(=O)c2cccc(NC(=O)CCCCCC(=O)Nc3ccccc3N)c2O[C@H]1CN(C)C was read as Pf Dd2 growth -76.1 and C diff growth -2.1.
`C[C@H](CO)N1C[C@H](C)[C@H](CN(C)Cc2ccc(Oc3ccccc3)cc2)Oc2ccc(NC(=O)Nc3ccc(F)cc3)cc2CC1=O` gave T cruzi growth 72.7, Pf Dd2 growth -8.0 and C diff growth 37.2.
